Results filed as inconclusive are left out. Activity calls are given as the source filed them. Unless noted, calls follow the shape of the dose curve; as a rule, active = well fitted curve in the direction sought with a large enough effect; inconclusive = small, poorly fitted or top-dose-only effect, or another doubt; inactive = no such curve, though single readings can be large; an effect the other way counts as inactive or inconclusive.
Key:
[1] = qHTS for Inhibitors of Plasmodium falciparum (DD2) proliferation (AID 504314);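 also: parasite DNA measured by SYBR Green fluorescence after red cell lysis; plate controls were DMSO vehicle for no effect and artemisinin wells for full effect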
How it was run: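 Parasite proliferation measured as SYBR Green signal from Plasmodium DNA, mature erythrocytes lacking DNA. 72 h incubation, 37C; activity scaled between vehicle and 0.29 uM artemisinin, with correction from vehicle-only plates.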

[2] = qHTS for Inhibitors of Plasmodium falciparum (GB4) proliferation (AID 504315);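 also: 0% = DMSO vehicle and -100% = 0.29 µM artemisinin control; nearly all actives have a fitted effect of over 50% in size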
How it was run: (§1)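 Parasite growth measured as SYBR Green DNA fluorescence (ex 485, em 535 nm) after overnight lysis following 72 h culture at 37 °C, 0.3% parasitemia, 2.5% hematocrit. Values normalized against DMSO and 0.29 uM artemisinin controls, with plate-stack correction.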

[3] = qHTS for Inhibitors of Plasmodium falciparum (CP250) proliferation (AID 504320);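 also: plate controls were DMSO vehicle for no effect and 0.29 µM artemisinin control for full effect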
How it was run: as §1

[4] = target: Atrial natriuretic peptide receptor 1 (Homo sapiens) (UniProt P16066); test: Natriuretic polypeptide receptor (hNpr1) antagonism - Pilot CMLD screen (AID 1347052; calls by dose curve;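 also: cGMP level read as GloSensor luciferase luminescence after agonist stimulation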; also: potency is read from the fitted curve at half-maximal effect)
Sequence of Atrial natriuretic peptide receptor 1 (Homo sapiens) (P16066 whole entry, looked up): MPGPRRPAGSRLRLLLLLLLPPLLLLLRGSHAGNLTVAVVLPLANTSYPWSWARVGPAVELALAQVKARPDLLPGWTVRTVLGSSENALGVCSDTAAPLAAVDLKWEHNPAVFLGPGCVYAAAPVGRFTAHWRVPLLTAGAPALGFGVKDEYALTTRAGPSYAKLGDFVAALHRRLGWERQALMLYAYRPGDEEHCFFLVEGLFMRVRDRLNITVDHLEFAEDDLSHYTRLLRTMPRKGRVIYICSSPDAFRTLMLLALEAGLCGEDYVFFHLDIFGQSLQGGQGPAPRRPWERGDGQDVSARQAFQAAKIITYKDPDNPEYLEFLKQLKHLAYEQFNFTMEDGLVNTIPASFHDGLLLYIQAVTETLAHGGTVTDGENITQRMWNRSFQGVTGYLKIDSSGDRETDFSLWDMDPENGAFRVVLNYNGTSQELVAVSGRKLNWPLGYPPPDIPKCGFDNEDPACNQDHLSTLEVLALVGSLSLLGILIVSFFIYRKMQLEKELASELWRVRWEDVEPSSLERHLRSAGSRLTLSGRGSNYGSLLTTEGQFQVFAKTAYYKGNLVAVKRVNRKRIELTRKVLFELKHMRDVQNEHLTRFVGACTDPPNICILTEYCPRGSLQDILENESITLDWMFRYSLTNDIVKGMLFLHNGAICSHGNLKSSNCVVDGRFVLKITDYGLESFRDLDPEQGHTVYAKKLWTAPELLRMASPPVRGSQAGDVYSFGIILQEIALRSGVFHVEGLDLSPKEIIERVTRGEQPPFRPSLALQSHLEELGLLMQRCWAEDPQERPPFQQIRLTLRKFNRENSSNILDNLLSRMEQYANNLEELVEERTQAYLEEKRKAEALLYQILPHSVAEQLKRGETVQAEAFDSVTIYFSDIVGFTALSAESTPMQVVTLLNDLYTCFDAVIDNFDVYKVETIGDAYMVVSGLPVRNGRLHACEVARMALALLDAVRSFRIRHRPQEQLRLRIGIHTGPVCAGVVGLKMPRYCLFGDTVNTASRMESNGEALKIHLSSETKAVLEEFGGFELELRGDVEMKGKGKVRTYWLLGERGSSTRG

[5] = qHTS for Inhibitors of Plasmodium falciparum (7G8) proliferation (AID 504316);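 also: series mostly up to about 6.7 µM; 0% = DMSO vehicle and -100% = 0.29 µM artemisinin full kill; nearly all actives have a fitted effect of over 65% in size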
How it was run: as §1

[6] = qHTS for Inhibitors of Plasmodium falciparum (HB3) proliferation (AID 504318);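 also: 0% = DMSO vehicle and -100% = artemisinin control; nearly all actives have a fitted effect of over 60% in size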
How it was run: as §1

[7] = target: Cytochrome P450 2C9 (Homo sapiens) (UniProt P11712); test: qHTS Assay for Inhibitors and Substrates of Cytochrome P450 2C9 (AID 883); also: potency is read from the fitted curve at half-maximal effect; nearly all actives have a fitted effect of over 60% in size
Sequence of Cytochrome P450 2C9 (Homo sapiens) (P11712 whole entry, looked up): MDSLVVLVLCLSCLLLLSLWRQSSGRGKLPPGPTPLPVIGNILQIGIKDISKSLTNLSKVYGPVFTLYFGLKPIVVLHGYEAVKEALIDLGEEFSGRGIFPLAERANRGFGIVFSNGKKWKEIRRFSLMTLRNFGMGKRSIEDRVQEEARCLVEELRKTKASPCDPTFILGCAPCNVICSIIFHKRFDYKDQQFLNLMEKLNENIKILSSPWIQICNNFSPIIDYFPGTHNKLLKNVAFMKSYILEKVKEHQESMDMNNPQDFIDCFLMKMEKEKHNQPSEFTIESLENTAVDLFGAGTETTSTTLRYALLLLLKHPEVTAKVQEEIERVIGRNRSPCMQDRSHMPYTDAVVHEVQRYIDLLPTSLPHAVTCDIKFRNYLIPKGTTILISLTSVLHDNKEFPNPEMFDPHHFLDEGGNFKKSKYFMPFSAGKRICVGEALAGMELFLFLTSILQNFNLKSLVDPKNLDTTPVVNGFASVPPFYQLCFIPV
How it was run: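 Human CYP2C9 (10nM) hydroxylated Luciferin-H (100uM, at its KM) to luciferin in 25mM KPO4. Compound was preincubated 10 min at 37C, then NADPH regeneration started a 60 min reaction at 37C. Luminescence was read after detection reagent, normalized to 57uM sulphaphenazole.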

[8] = target: Cytochrome P450 3A4 (Homo sapiens) (UniProt P08684); test: qHTS Assay for Activators of Cytochrome P450 3A4 (AID 885); also: nearly all actives have a fitted effect of over 65% in size
Sequence of Cytochrome P450 3A4 (Homo sapiens) (P08684 whole entry, looked up): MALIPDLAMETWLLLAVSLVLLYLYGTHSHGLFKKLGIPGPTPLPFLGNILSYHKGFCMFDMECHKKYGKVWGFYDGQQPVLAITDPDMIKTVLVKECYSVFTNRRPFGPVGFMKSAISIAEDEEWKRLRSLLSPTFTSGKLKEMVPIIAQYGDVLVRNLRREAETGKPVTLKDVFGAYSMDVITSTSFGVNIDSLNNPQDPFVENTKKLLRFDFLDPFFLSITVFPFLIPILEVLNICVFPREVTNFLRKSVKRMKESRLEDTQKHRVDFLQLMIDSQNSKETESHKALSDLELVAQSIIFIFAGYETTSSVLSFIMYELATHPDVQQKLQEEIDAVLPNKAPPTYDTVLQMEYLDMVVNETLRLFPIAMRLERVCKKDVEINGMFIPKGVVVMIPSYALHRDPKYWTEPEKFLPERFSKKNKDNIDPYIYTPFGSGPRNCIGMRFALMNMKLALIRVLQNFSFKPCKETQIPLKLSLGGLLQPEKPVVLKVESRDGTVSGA
How it was run: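 Human CYP3A4 dealkylates Luciferin-PPXE to luciferin, which luciferase detection converts to light. Substrate was at its KM (25uM), buffer 200mM KPO4, reaction 60 min at RT.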

C#CCCCON=C1C[C@@H](O)[C@H](O)[C@H]2[C@@H]3C(=O)N(C4CCCCC4)C(=O)[C@@H]3CC[C@H]12
inactive: Potency [1] | Potency [2] | Potency [3] | Potency [4]

COc1cc2c(cc1OC)[C@@]1(c3ccccc3)CCCC[C@H]1[C@@H]2NC(=O)C(F)(F)F
inactive: Potency [1] | Potency [2] | Potency [3] | Potency [4]

COC(=O)C1=C(C(=O)OC)[C@@H]2N(C)c3ccccc3[C@@]23CCC(=O)N(CCCOC(C)C)C3=N1
inactive: Potency [1] | Potency [2] | Potency [3] | Potency [4]

COC(=O)CC=C[C@@H](C)[C@@H](C=NOC[C@@H](O)COCc1ccco1)NS(=O)(=O)c1ccc(C)cc1
inactive: Potency [1] | Potency [2] | Potency [3] | Potency [4]

C[C@@H]1CC[C@H]2C(=O)N(Cc3ccc(Cl)cc3)C[C@@H](O)CN2[C@@H]1c1cccc(Br)c1
inactive: Potency [1] | Potency [2] | Potency [3] | Potency [4]

C[C@H](NC(=O)N1CCc2nc(COc3ccccc3)c3c(c2C1)CO[C@@H](C)C3)c1ccccc1
inactive: activity, negative = inhibition [1] -0.0576% [at 1.12 µM] | Potency [2] | Potency [3] | Potency [4]

C[C@H]1[C@@H](C(=O)N2CCCC2)CC(=O)C(=NOCc2ccccc2)C[C@H]1c1ccccc1
inactive: Potency [1] | Potency [2] | Potency [3] | Potency [4]

COC(=O)C1=C(C(=O)OC)[C@@H]2N(CC=C(C)C)c3ccccc3[C@@]23CCC(=O)N(CCc2ccccn2)C3=N1
inactive: Potency [1] | Potency [2] | Potency [3] | Potency [4]

C=CCN1C(=O)CC[C@@]23C1=NC(C(=O)OC)=C(C(=O)OC)[C@@H]2N(CC=C)c1ccccc13
active: Potency [4] 2.37 µM
inactive: Potency [1] | Potency [2] | Potency [3]

CCCNC(=O)OC[C@H]1O[C@H](CCON=C2c3cc(OC)ccc3O[C@H](c3cccc(OC)c3)[C@H]2O)C=C[C@H]1Oc1ccc(OC)cc1
inactive: Potency [1] | Potency [2] | Potency [3] | Potency [4]

COc1ccc2c(c1)O[C@@H](c1ccc3c(c1)OCO3)[C@H](OC(=O)Nc1ccc(C)c(Br)c1)C2=O
inactive: Potency [1] | Potency [2] | Potency [3] | Potency [4]

CC(=CC[Si](C)(C)C)CCC=O
inactive: Potency [1] | Potency [2] | Potency [3] | Potency [4]

C=CCC(C)(NCc1ccccc1)C(=O)OCC (stereo unspecified)
inactive: Potency [1] | Potency [5] | Potency [6] | Potency [4]

C=CC[C@@]1(c2ccc(Br)cc2OC)Oc2ccccc2-c2nccnc21
inactive: Potency [1] | Potency [5] | Potency [4]

COCCN1C(=O)NC(c2ccc(Br)cc2)C(C(C)=O)=C1C (stereo unspecified)
inactive: Potency [1] | Potency [2] | Potency [3] | Potency [4]

C[C@H](O)CON1C(=O)c2ccccc2C1=O
inactive: Potency [1] | Potency [2] | Potency [3] | Potency [4]

CC(CCN1CCCCc2nc(C)c(C)cc21)=NO[C@@H](C)CN1CCCCc2nc(C)c(C)cc21
inactive: Potency [1] | Potency [5] | Potency [6] | Potency [4]

COc1ccc(O[C@H]2C=C[C@@H](c3ccccc3)O[C@H]2COC(=O)NCc2cccc3ccccc23)cc1
inactive: Potency [1] | Potency [2] | Potency [3] | Potency [4]

COc1ccc(COC(=O)NN=C2C[C@@H](O)[C@@H](O)[C@@H]3[C@H]4C(=O)N(C5CCCCC5)C(=O)[C@@H]4CC[C@@H]23)cc1
inactive: Potency [1] | Potency [2] | Potency [3] | Potency [4]

C[C@@H]1CC[C@H]2C(=O)N3[C@@H](CC[C@@H](C)[C@@H]3c3ccc(Br)cc3)C(=O)N2[C@@H]1c1ccc(Br)cc1
inactive: activity change, positive = activation [8] -42.7% [at 11.4 µM] | Potency [1] | Potency [2] | Potency [3] | Potency [4]
active: Potency [7] 3.98 µM

COC(=O)CCCC1=CC2=CC(=O)C(C)(OC(=O)c3cccs3)C(=O)C2=CN1c1ccc(OC)cc1 (stereo unspecified)
inactive: activity, negative = inhibition [1] 1.04% [at 1.12 µM] | Potency [2] | Potency [3] | Potency [4]

COC(=O)N[C@@H](C=Cc1ccccc1)[C@@H](C)[N+](=O)[O-]
inactive: Potency [1] | Potency [5] | Potency [6] | Potency [4]

CCOC(=O)CN1C(=O)C2(CC(C)=C[C@@H](C)O2)c2c(Br)cccc21 (stereo partly specified)
inactive: Potency [1] | Potency [5] | Potency [6] | Potency [4]

COc1ccc(-c2nc3c(c4c2C[C@H](c2ccccc2)OC4)CN(C(=O)C2CC2)CC3)c(C)c1
inactive: Potency [1] | Potency [2] | Potency [3] | Potency [4]

COc1ccc(O[C@H]2C=C[C@@H](c3ccccc3)O[C@H]2CON=C[C@@H](C)[C@H](OCc2ccccc2)C(C)C)cc1
inactive: Potency [1] | Potency [2] | Potency [3] | Potency [4]
